PubChem BioAssay AID1159580 (chemical genetic matrix, 2015)
The whole screen tested about 5,500 compounds, of which about 2,000 (36%) were called active. Roughly 18% stayed inconclusive and do not appear here. Some of the results follow. Unmarked numbers belong to inactive results. Cut-off read from the data, not from the text of the source: active = normalized growth mostly below about 0.91 (no sharp cut-off); inconclusive = no clear call, values can overlap the other calls; inactive = mostly above about 0.92.

Assay: chemical genetic growth profiling, strain panel (AID 1159580);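 note: tested at 20 µM; growth read once vehicle control cultures reached saturation at 30 °C; 1 = growth at the plate median or of vehicle wells; lower values mean less growth of the strain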
Conditions: S. cerevisiae deletion strains, growth OD
[1] = locus YDL101C, strain DUN1, active compounds read low
[2] = locus YHR030C, strain SLT2, active compounds read low

O=C(Nc1ccccc1)NC1CCCC1
normalized growth (locus YAL013W, strain DEP1, active compounds read low): 1.02
normalized growth (locus YBR229C, strain ROT2, active compounds read low): 0.983
normalized growth (locus YCL061C, strain MRC1, active compounds read low): 1.02
normalized growth [1]: 0.989
normalized growth (locus YDL134C, strain PPH21, active compounds read low): 1.01
normalized growth (locus YDR150W, strain NUM1, active compounds read low): 0.983
normalized growth (locus YEL061C, strain CIN8, active compounds read low): 0.965
normalized growth (locus YGR078C, strain PAC10, active compounds read low): 1.01
normalized growth [2]: 1.07
normalized growth (locus YHR087W, strain rtc3, active compounds read low): 0.997
normalized growth (locus YJR043C, strain POL32, active compounds read low): 1.04
normalized growth (locus YJR075W, strain HOC1, active compounds read low): 0.992
normalized growth (locus YKL190W, strain CNB1, active compounds read low): 0.991
normalized growth (locus YLR039C, strain RIC1, active compounds read low): 1.01
normalized growth (locus YLR058C, strain SHM2 (second series), active compounds read low): 0.997
normalized growth (locus YLR085C, strain ARP6, active compounds read low): 0.991
normalized growth (locus YLR262C, strain YPT6, active compounds read low): 1.05
normalized growth (locus YML094W, strain GIM5, active compounds read low): 0.96
normalized growth (locus YMR219W, strain ESC1, active compounds read low): 0.997
normalized growth (locus YMR263W, strain SAP30, active compounds read low): 1.01
normalized growth (locus YMR307W, strain GAS1, active compounds read low): 1.03
normalized growth (locus YNL128W, strain TEP1, active compounds read low): 0.941
normalized growth (locus YNL153C, strain GIM3, active compounds read low): 1.01
normalized growth (locus YNL298W, strain CLA4 (second series), active compounds read low): 0.985
normalized growth (locus YNL322C, strain KRE1, active compounds read low): 0.996
normalized growth (locus YNR030W, strain Alg12, active compounds read low): 1
normalized growth (locus YPL055C, strain LGE1, active compounds read low): 1.02
normalized growth (locus YPL241C, strain CIN2, active compounds read low): 0.99
normalized growth (locus YPR135W, strain CTF4, active compounds read low): 1.13

N#Cc1ccc(NC(=O)Nc2cccc3ccccc23)cc1
normalized growth (locus YAR019C, strain CDC15, active compounds read low): 0.965
normalized growth (locus YBL105C, strain PKC1, active compounds read low): 0.974
normalized growth (locus YBR135W, strain CKS1, active compounds read low): 0.96
normalized growth (locus YBR136W, strain MEC1, active compounds read low): 0.971
normalized growth (locus YBR160W, strain CDC28, active compounds read low): 0.96
normalized growth (locus YDL017W, strain CDC7, active compounds read low): 0.974
normalized growth (locus YDL028C, strain MPS1, active compounds read low): 0.971
normalized growth [1]: 0.992
normalized growth (locus YDL108W, strain KIN28, active compounds read low): 0.958
normalized growth (locus YDL132W, strain cdc53, active compounds read low): 0.972
normalized growth (locus YDL214C, strain PRR2, active compounds read low): 0.928
normalized growth (locus YDR052C, strain DBF4, active compounds read low): 0.995
normalized growth (locus YDR054C, strain cdc34, active compounds read low): 0.957
normalized growth (locus YDR226W, strain ADK1, active compounds read low): 0.985
normalized growth (locus YDR477W, strain SNF1, active compounds read low): 0.926
normalized growth (locus YER123W, strain YCK3, active compounds read low): 0.919
normalized growth (locus YER133W, strain GLC7, active compounds read low): 0.955
normalized growth (locus YFL009W, strain cdc4, active compounds read low): 0.967
normalized growth (locus YFL029C, strain CAK1, active compounds read low): 0.968
normalized growth (locus YFR003C, strain YPI1, active compounds read low): 0.968
normalized growth (locus YFR019W, strain FAB1, active compounds read low): 0.932
normalized growth (locus YFR028C, strain CDC14, active compounds read low): 0.958
normalized growth (locus YGR040W, strain KSS1, active compounds read low): 0.921
normalized growth (locus YGR052W, strain FMP48, active compounds read low): 0.979
normalized growth (locus YGR092W, strain DBF2, active compounds read low): 0.923
normalized growth [2]: 0.938
normalized growth (locus YHR079C, strain IRE1, active compounds read low): 0.924
normalized growth (locus YHR082C, strain KSP1, active compounds read low): 0.986
normalized growth (locus YHR205W, strain SCH9, active compounds read low): 0.89
normalized growth (locus YIL147C, strain SLN1, active compounds read low): 0.963
normalized growth (locus YJL095W, strain BCK1, active compounds read low): 0.962
normalized growth (locus YJL128C, strain PBS2, active compounds read low): 0.955
normalized growth (locus YJL157C, strain FAR1, active compounds read low): 0.929
normalized growth (locus YJR016C, strain ILV3, active compounds read low): 0.966
normalized growth (locus YJR066W, strain TOR1 (second series), active compounds read low): 0.903
normalized growth (locus YJR066W, strain TOR1, active compounds read low): 0.972
normalized growth (locus YKL048C, strain ELM1, active compounds read low): 0.949
normalized growth (locus YKL067W, strain YNK1, active compounds read low): 0.941
normalized growth (locus YKL101W, strain HSL1, active compounds read low): 0.916
normalized growth (locus YKL193C, strain SDS22, active compounds read low): 0.963
normalized growth (locus YKL203C, strain TOR2, active compounds read low): 0.998
normalized growth (locus YLR113W, strain HOG1, active compounds read low): 0.832 (active)
normalized growth (locus YLR133W, strain CKI1, active compounds read low): 0.913
normalized growth (locus YLR403W, strain SFP1, active compounds read low): 0.892
normalized growth (locus YML070W, strain DAK1, active compounds read low): 0.901
normalized growth (locus YMR001C, strain CDC5, active compounds read low): 0.967
normalized growth (locus YMR205C, strain PFK2 (second series), active compounds read low): 0.939
normalized growth (locus YMR277W, strain FCP1, active compounds read low): 0.966
normalized growth (locus YNL006W, strain LST8, active compounds read low): 0.978
normalized growth (locus YNL020C, strain ARK1, active compounds read low): 0.917
normalized growth (locus YNL161W, strain CBK1, active compounds read low): 0.963
normalized growth (locus YNL183C, strain NPR1, active compounds read low): 0.943
normalized growth (locus YNL207W, strain RIO2, active compounds read low): 0.968
normalized growth (locus YNL222W, strain SSU72, active compounds read low): 0.967
normalized growth (locus YNL307C, strain MCK1 (second series), active compounds read low): 0.925
normalized growth (locus YOL078W, strain AVO1, active compounds read low): 0.972
normalized growth (locus YOL136C, strain PFK27, active compounds read low): 0.91
normalized growth (locus YOR061W, strain CKA2, active compounds read low): 0.929
normalized growth (locus YOR119C, strain RIO1, active compounds read low): 0.966
normalized growth (locus YOR231W, strain MKK1, active compounds read low): 0.887
normalized growth (locus YOR329C, strain SCD5, active compounds read low): 0.976
normalized growth (locus YPL031C, strain PHO85, active compounds read low): 0.92
normalized growth (locus YPL153C, strain RAD53, active compounds read low): 0.925
normalized growth (locus YPL204W, strain HRR25, active compounds read low): 0.909
normalized growth (locus YPL209C, strain IPL1, active compounds read low): 0.967
normalized growth (locus YPL256C, strain CLN2, active compounds read low): 0.872
normalized growth (locus YPR025C, strain CCL1, active compounds read low): 0.967
normalized growth (locus YPR106W, strain ISR1, active compounds read low): 0.958
normalized growth (locus YPR111W, strain DBF20, active compounds read low): 0.952
normalized growth (strain NNK1, active compounds read low): 0.967
normalized growth (strain TSCII, active compounds read low): 0.969
